These results are taken from PubChem BioAssay AID827 (SRMLSC, 2007).

In all, about 140,000 compounds went through this assay and about 1,700 (1.2%) were called active. The entries come from a sample that favours actives as a whole. A number with no mark means an inactive call.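 The calls were made as follows: active = viability at or below a set limit, 4 SD under the median of all tested compounds (cut at about 3.7% in these data); inactive = the rest.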

A short description of this assay: growth suppression of PTEN-null HCT116, primary screen, cell-based, CellTiter-Glo (AID 827).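 Also: PTEN knockout HCT116 line with beta catenin targeted HCT116 as companion control.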 As to conditions: 60 h, at 10 µM, active compounds read low.
Broadly, the viability is a read-out of living cells in per cent, often relative to untreated cells. With `Cc1cccc(OCC(=O)NC(=S)Nc2ccccc2N2CCOCC2)c1`, the viability is 99.9%. For `Cc1cccc(N2CCN(C(=O)c3cnn4c(C(F)F)cc(-c5ccccc5)nc34)CC2)c1C` the value was 3.53% (active); for `Cc1ccc(OCc2nnc(SC3CCc4ccccc4C3=O)n2C)cc1` (stereo not drawn), 85.3%.

For `O=C(COc1ccc(/C=N/NC(=O)c2ccc(O)cc2)cc1)Nc1ccc([N+](=O)[O-])cc1`, the viability is 60.2%. Take `O=C(/C=C/c1ccccc1[N+](=O)[O-])NCC1CCCO1` (stereo not drawn): the viability is 102%. Consider `COc1cccc2cc(C(=O)N3CCN(C(=O)c4ccccc4)CC3)c(=O)oc12`, for which the viability is 87.7%. For `Cc1[nH]n(-c2cccc(Cl)c2)c(=O)c1/C=N/n1c(C)nc2ccccc2c1=O` the value was 89.2%. For `CCCCc1nc(NCc2ccccc2)c(C#N)c2c1CCCC2` the value was 82.1%; for `Cc1coc2c(O)cc3c(c12)OC1(N2CCCCC2)C(=O)NCCCC31` (stereo not drawn), 2.96% (active); for `S=C(NCc1ccc(Cl)cc1)NC1CCCCC1`, 77.6%.

As to `COc1ccc(C2CC(c3ccccc3)=NN2C(=O)CSc2nccc(=O)[nH]2)cc1` (stereo not drawn), the viability was 101%. As to `COc1ccc(Nc2cc(C)nc(-n3nc(C)cc3C)n2)cc1`, the viability is 18.6%. For `O=C(NNc1ccccc1Cl)C(O)(c1cccc(C(F)(F)F)c1)c1cccc(C(F)(F)F)c1` the value was 1.89% (active). For `Cc1nn(C)c(C(=O)NNC(=S)NC2CCCCC2)c1Cl`, the viability is 95.4%. Under `O=C(NC(Nc1nc2ccc([N+](=O)[O-])cc2s1)(C(F)(F)F)C(F)(F)F)c1ccccc1` stands 1.46% (active).

On to `Cc1cc(C)c2c(n1)sc1c(=O)n(-c3ccccc3)c(=O)[nH]c12`, for which the viability is 97.1%. `O=C(CC(O)(C(F)(F)F)C(F)(F)F)Nc1ccc(Cl)c(Cl)c1`: the viability was 2.05% (active). In the case of `CCN(CC)CCn1c(/N=C/c2cc(Br)ccc2O)nc2ccccc21`, the viability is 94%.

For `O=C(NCCc1ccccn1)c1cc(-c2ccc(Cl)cc2)nc2ccccc12`, the viability was 98.1%.

With `COc1cccc(/C=N/NC(=O)c2cccc([N+](=O)[O-])c2)c1OS(=O)(=O)c1ccc(C)cc1`, the viability was 71.7%. Under `C/C(=N\NC(=O)c1ccc(CSc2nc(C)cc(C)n2)cc1)C1CCCCC1` stands 93%. For `O=C(COC(=O)/C(=C/c1cccs1)c1cccs1)NCc1ccccc1Cl`, the viability is 91.8%.

Regarding `CC1=CC(C)(C)Nc2ccc(OC(=O)CN3C(=O)C4CCCCC4C3=O)cc21` (stereo not drawn), the viability is 0.76% (active). As to `COc1ccc2nc(NC(=O)[C@@H]3CCCN3C(=O)c3cccs3)sc2c1`, the viability was 85.2%.

As for `CC(C)(C)NCCCOc1ccc(Cl)cc1C(C)(C)C`, the viability was 40.9%. Under `CC(=O)N1CCN(c2cccc(C)c2C)CC1` stands 98%. Under `NC(N)=N/N=C/c1ccc(OCc2ccc(Cl)cc2Cl)cc1` stands 1.56% (active); under `Cc1ccc(-c2nn(-c3ccccc3)cc2C(=O)Nc2cccc(S(=O)(=O)N3CCOCC3)c2)cc1`, 89.5%; under `CCC(C)(NC(=O)c1ccccn1)C(=O)NC1CCCCC1` (stereo not drawn), 105%. Under `O=C(Nn1c(-c2ccc(Cl)cc2)nc2ccccc2c1=O)c1cccnc1Cl` stands 102%. On to `O=C(O)c1ccccc1-c1ccccc1C(=O)Nc1cccc2ccccc12`, for which the viability is 96%. Under `O=C(CCCN1C(=O)/C(=C/c2ccco2)SC1=S)Nc1ccccc1` stands 24%; under `Cc1[nH]c2ccccc2c1C(=O)COC(=O)C(C)C`, 112%; under `COC(=O)C(NC(=O)c1ccc(OC)cc1)(Nc1ncc(S(=O)(=O)c2ccc([N+](=O)[O-])cc2)s1)C(F)(F)F` (stereo not drawn), 72.2%. For `CCn1c(/C=C/c2ccc([N+](=O)[O-])o2)nc2ccccc2c1=O` the value was 2.45% (active); for `COC(=O)Cc1ccc(NC(=S)NCc2ccc(Cl)cc2)cc1`, 83.4%; for `COc1ccc2nc(Nc3nc4ccc(NC(C)=O)cc4s3)sc2c1`, 1.64% (active). For the molecule `CCOC(=O)C1=C(C)Nc2nc3ccccc3n2C1c1cccs1` (stereo not drawn), the viability is 90.1%. Under `Cc1cccc(NC(=O)CSc2nc3[nH]ncc3c(=O)[nH]2)c1` stands 90.2%; under `Cc1c(Cl)cnc(NC(=O)COC(=O)c2ccc(S(=O)(=O)NCc3ccco3)cc2)c1Cl`, 85.2%.

As for `Nc1nc(NCCCN2CCOCC2)nc(Nc2ccccc2)c1[N+](=O)[O-]`, the viability is 63.9%.

As for `O=C(Cc1ccccc1)NNS(=O)(=O)c1ccc([N+](=O)[O-])cc1`, the viability is 101%. Under `COC(=O)N/N=C/c1ccc(-c2ccc(Cl)c(Cl)c2)o1` stands 68.4%; under `CC(C)(C)C1CCC(OC(=O)CCC(=O)Nc2ccccc2)CC1` (stereo not drawn), 87%.

As to `CCc1ccc(-c2nn(-c3ccccc3)cc2CSC(=N)N)cc1`, the viability is 1.62% (active).

In the case of `Cc1ccc(NC(=O)CC2S/C(=N/N=C3\CCCc4ccccc43)NC2=O)cc1` (stereo not drawn), the viability is 65.5%. Under `O=C(NCc1ccc(Cl)c(Cl)c1)c1cccnc1` stands 100%. On to `COc1ccc(NC(=O)c2nc(-n3nc(C)cc3C)ccc2Cl)cc1Cl`, for which the viability is 72.5%. Under `CC(C)CC[n+]1ccn(C2=C([O-])c3ccccc3C(=O)/C2=N\S(=O)(=O)c2ccccc2)c1` stands 3.35% (active); under `CCCSc1nc2[nH]ncc2c(=O)[nH]1`, 90.6%. Turning to `CCc1nnc(NC(=O)[C@@H](NC(=O)c2cccc(C)c2)C(C)C)s1`, the viability is 80.8%. Under `O=C(Nc1ccc2c(c1)OCCO2)c1cnccn1` stands 97.3%; under `CCCC(=O)Nc1ccc(C(=O)N/N=C/c2ccc[nH]2)cc1`, 80.1%.

For the molecule `CCC(C)NCCOCCOc1ccc(Br)cc1C` (stereo not drawn), the viability was 71%. For `COc1ccc(CCN(C(=O)COc2ccccc2)c2nc(-c3ccccc3)cs2)cc1OC` the value was 74.5%; for `c1ccc2[nH]c(NCCN3CCOCC3)nc2c1`, 103%; for `COc1cc(/C=C2\SC(=S)N(Nc3ncc(C(F)(F)F)cc3Cl)C2=O)cc(OC)c1OC`, 88.8%. `O=c1[nH]n(-c2cccc(Cl)c2)c2ncccc12`: the viability is 95.2%. Under `C=CCc1cccc2cc(C(=O)OCC)c(=O)oc12` stands 104%; under `Cn1cc([N+](=O)[O-])c(C(=O)Nc2cnn(Cc3ccc(F)cc3)c2)n1`, 3.56% (active). With `CC(NC(=O)c1cccc2ccccc12)c1ccc2c(c1)CCCC2` (stereo not drawn), the viability was 25.1%. For `O=C(/C=C/c1ccc(Cl)cc1Cl)c1cccnc1`, the viability is 0.59% (active).

Regarding `Cc1ccc(C)c(NC(=S)NCC(c2cccnc2)N2CCOCC2)c1` (stereo not drawn), the viability is 92.3%.

Turning to `c1ccc2c(c1)CSc1sccc1C2=C1CCNCC1`, the viability was 4.26%. Under `N#C/C(=C/c1cccc([N+](=O)[O-])c1)c1nnc2n1CCCCC2` stands 30.1%; under `CC1(C)C2CC=C(/C=N/NC(=O)c3ccc(Cl)cc3)C1C2` (stereo not drawn), 90.5%. Under `COC(=O)NNC(=O)C1CCC(C)CC1` (stereo not drawn) stands 97%.

As for `O=C(Nc1ccc2c(c1)OCO2)c1ccc(N2C(=O)c3ccccc3C2=O)cc1`, the viability was 93.1%. In the case of `CCOc1ccc(C(=O)NC(=S)Nc2ccc(NC(=O)C(C)C)cc2)cc1[N+](=O)[O-]`, the viability is 87.9%. Under `CCCCCCc1cc2cc(-c3nnc(-c4ccccc4)o3)c(=O)oc2cc1O` stands 1.84% (active); under `CSc1nc(C)cc(SC(C(C)=O)C(=O)Nc2ccccc2)n1` (stereo not drawn), 88.1%. For the molecule `C/C(=N/NS(=O)(=O)c1ccccc1)c1ccc(NC(=O)C(F)(F)F)cc1`, the viability was 96.4%. On to `CCCN=C1NC(=O)C(CC(=O)NCCc2ccc(OC)c(OC)c2)S1` (stereo not drawn), for which the viability was 96.5%.

In the case of `Clc1cccc(CN2COc3c(cc(Cl)c4cccnc34)C2)c1`, the viability is 3.76% (active). For `CCOc1ccc2nc(Nc3nc4ccc(NC(C)=O)cc4s3)sc2c1` the value was 90.5%.

Regarding `O=C(CN1C(=O)NC2(CCCCCC2)C1=O)NCc1cccs1`, the viability is 102%.

As to `CCc1ccc(NC(=O)c2ccc(Cn3cc([N+](=O)[O-])cn3)cc2)cc1`, the viability was 99%. Under `COc1ccccc1CNC(=O)CN1CCC(n2cnc3cc(F)ccc32)CC1` stands 101%. Regarding `CCCC(NS(=O)(=O)c1ccc(OC)cc1)C(=O)O` (stereo not drawn), the viability was 91.3%. For `CN(C)CCNC(=O)Cc1ccc([N+](=O)[O-])cc1` the value was 98.8%; for `S=C(NCc1ccc(Cl)cc1)NC12CC3CC(CC(C3)C1)C2`, 2.95% (active); for `Cc1ccc(Oc2cc(NC(=O)CCCn3nc(C)c([N+](=O)[O-])c3C)cc([N+](=O)[O-])c2)cc1`, 71.1%. Consider `N=C(N)SCc1cccc2ccccc12`, for which the viability is 87.8%. Take `Cc1cc(C)c2nc(SCCC#N)nc(C)c2c1`: the viability is 109%. For `Cc1cc(-c2n[nH]c(=S)n2/N=C/C(Br)=C/c2ccccc2)n[nH]1` the value was 1.39% (active); for `Cc1ccc(C)c(NC(CC(=O)c2ccccc2)C(=O)OCC(=O)c2cccs2)c1` (stereo not drawn), 85%; for `CCOc1ccc(S(=O)(=O)N(CC(=O)NCC(F)(F)F)Cc2ccco2)cc1`, 99.2%. Under `COc1ccc(NS(=O)(=O)c2ccc(NC(=S)NC(=O)/C=C/c3ccc(C)cc3)cc2)nn1` stands 94.4%; under `CN1CCN(CC(=O)Nc2sc3c(c2C#N)CCC(C(C)(C)C)C3)CC1` (stereo not drawn), 3.39% (active); under `Cc1[nH]n(-c2ccc(Cl)cc2)c(=O)c1/C=N/n1c(C)nc2ccccc2c1=O`, 33.6%. On to `O=C(NNC1=NCCC1)c1cccc(S(=O)(=O)N2CCCCC2)c1`, for which the viability was 96.7%. For `N=C1C(=O)OCC1c1ccccc1NC(=O)CN1CCCCC1` (stereo not drawn), the viability was 83.9%. As to `COc1cccc(CNCCc2c[nH]c3ccccc23)c1OCc1ccccc1F`, the viability was 1.43% (active). As to `Cc1[nH]c(=O)c(C(=O)/C=C/c2ccccc2)c2c1CCCC2`, the viability is 1.81% (active). On to `c1ccc2cc3c(NCCN4CCOCC4)ccnc3cc2c1`, for which the viability is 3.31% (active). Under `Cn1cc([N+](=O)[O-])c(C(=O)Nc2ccc3c(c2)OCCO3)n1` stands 3.52% (active); under `Cc1cc(C(=O)N/N=C/c2cc([N+](=O)[O-])cc(C)c2O)n[nH]1`, 83%; under `O=C(Nc1ccc2c(c1)OCCO2)c1ccncc1`, 94.3%.
